# Assay results reported in PubChem BioAssay (NCATS).
# Records with an inconclusive call do not appear. Entries that show only a call come without a potency. Calls of active or inactive are those of the source. The call rests on the fitted dose curve; in most records, active means well fitted curve in the direction sought with a large enough effect; inconclusive means small, poorly fitted or top-dose-only effect, or another doubt; inactive means no such curve, though single readings can be large; an effect the other way counts as inactive or inconclusive.
# Tests used:
# [1] = Cell Viability - LYMP1-003 - Assay at 40 hr (AID 964); details: LYMP1-003 lymphoblastoid viability; series mostly up to 92.2 µM; further: nearly all actives have a fitted effect of over 60% in size; further: potency means the concentration at half of the fitted maximal effect
# Summary of the method: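 Viability is taken as cellular ATP, read by CellTiter-Glo luminescence after 40 h of compound exposure at 37 C. Cells: human lymphoblastoid line LYMP1-003 at 2500/well; AC50 values derived by Hill-equation fitting of concentration-response data.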
# [2] = Cell Viability - LYMP2-003 (AID 965); details: LYMP2-003 lymphoblastoid cell viability; series mostly up to 92.2 µM;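 further: cells exposed to compounds for 24 h before reading; nearly all actives have a fitted effect of over 50% in size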
# Excerpt: NIH Chemical Genomics Center [NCGC]
# NIH Molecular Libraries Screening Centers Network [MLSCN]
# National Institutes of Environmental Health Sciences [NIEHS]
# National Toxicology Program [NTP]
# We have developed a 1536-well cell-based assay for quantitative high throughput screening (qHTS) against a number of cell lines to determine in vitro cytotoxicity of small molecules. This particular assay uses a human lymphoblastoid cell line (LYMP2-003) purchased from Coriell Institute for Medical Research.
# NCGC Assay Protocol Summary:
# The CellTiter-Glo luminescent cell viability assay (Promega) is a homogeneous method to measure the number of viable cells in culture. The end point readout of this assay is based on quantitation of intracellular ATP, an indicator of metabolic activity, using the luciferase reaction. Luciferase catalyzes the oxidation of beetle Luciferin to oxyluciferin and light in the presence of ATP. The luminescent signal is proportional to amount of ATP present.
# Using the CellTiter-Glo luminescent cell viability assay, the amount of cellular ATP was measured in the lymphoblastoid cell line with complete culture medium following compound treatment for 24 hours. The assay was performed in opaque white Kalypsys 1536-well plates. In the screen, tetraoctylammonium bromide was used as positive control. Library compounds were measured for their ability to cause acute toxicity in the cell line, as reflected by a decrease in intracellular ATP levels, in a concentration-dependent manner. […] AC50 values were determined from concentration-response data modeled with the standard Hill equation.
# qHTS protocol for CellTiter Glo lymphoblastoid cellular assay
# [Step] [Parameter] [Value] [Description]
# 1. Reagent; 5 uL; 2500 lymphoblastoid cells/well
# 2. Time; 5 hr; 37 C incubation
# 4. Controls; 23 nL; Tetraoctylammonium bromide 6.4pM to 92 uM
# 5. Time; 24 hr; 37 C incubation
# 6. Reagent; 5 uL; CellTiter Glo reagent
# 7. Time; 30 min; Room Temperature
# 8. Detection; Luminescence; Viewlux plate reader
# Keywords: cell viability, cytotoxicity, lymphoblastoid cell line, luminescence, NTPHTS, NTPHTS_NCGC, NIEHS, DSSTox, MLSMR, MLSCN, NIH Roadmap, qHTS, NCGC
# [3] = Cell Viability - LYMP2-004 (AID 966); details: LYMP2-004 lymphoblastoid cell viability, qHTS; series mostly up to 92.2 µM; further: nearly all actives have a fitted effect of over 65% in size
# Summary of the method: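 AC50 values come from Hill modelling of concentration-dependent loss of intracellular ATP, measured by CellTiter-Glo luminescence. Human LYMP2-004 lymphoblastoid cells (2500/well) were exposed to compound for 24 h at 37 C.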
# [4] = Cell Viability - LYMP2-005 (AID 967); details: LYMP2-005 lymphoblastoid cell viability; series mostly up to 92.2 µM
# Summary of the method: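 Acute cytotoxicity is scored as a concentration-dependent drop in intracellular ATP in human lymphoblastoid LYMP2-005 cells after 24 h compound treatment. ATP is quantified by luciferase luminescence, and AC50 is derived by Hill-equation modelling.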
# [5] = Cell Viability - LYMP2-009 (AID 968); details: LYMP2-009 lymphoblastoid cell viability; series mostly up to 92.2 µM; further: nearly all actives have a fitted effect of over 55% in size
# [6] = Cell Viability - LYMP2-011 (AID 969); details: LYMP2-011 lymphoblastoid cells viability; series mostly up to 92.2 µM; further: nearly all actives have a fitted effect of over 60% in size
# Summary of the method: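 Cytotoxicity qHTS with ATP content as read-out: lymphoblastoid cells (2500/well) exposed to compound for 24 h at 37 C, then luciferase luminescence measured. Concentration-response data fitted with the standard Hill equation to give AC50.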
# [7] = Cell Viability - LYMP2-013 (AID 970); details: LYMP2-013 lymphoblastoid cells viability; series mostly up to 92.2 µM; further: nearly all actives have a fitted effect of over 55% in size
# Summary of the method: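 qHTS cytotoxicity: ATP-dependent luminescence (CellTiter-Glo, 30 min room temperature) read after 24 h compound exposure at 37 C of 2500 LYMP2-013 lymphoblastoid cells per well. Concentration-response fitted with Hill equation to give AC50.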
# [8] = Cell Viability - LYMP2-015 (AID 971); details: LYMP2-015 lymphoblastoid cell viability; series mostly up to 92.2 µM; further: nearly all actives have a fitted effect of over 55% in size
# Summary of the method: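 Cytotoxicity readout: decrease in intracellular ATP (CellTiter-Glo luminescence) in 2500 LYMP2-015 lymphoblastoid cells/well after 24 h compound exposure at 37 C. Concentration-response data fitted with the standard Hill equation to give AC50.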
# [9] = Cell Viability - LYMP2-017 (AID 972); details: LYMP2-017 lymphoblastoid cell viability; series mostly up to 92.2 µM; further: nearly all actives have a fitted effect of over 55% in size
# Summary of the method: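 CellTiter-Glo luminescence (cellular ATP, 30 min RT) measured cytotoxicity after 24 hr compound treatment at 37 C. Cells were a human lymphoblastoid line, LYMP2-017, plated at 2500/well and incubated 5 hr first; concentration-response fitted with Hill equation for AC50.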
# [10] = Cell Viability - LYMP2-019 (AID 973); details: LYMP2-019 lymphoblastoid cell line viability; series mostly up to 92.2 µM; further: nearly all actives have a fitted effect of over 55% in size
# Summary of the method: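 AC50 values come from Hill-equation fits of luminescent intracellular ATP (CellTiter-Glo, 30 min, room temperature) following 24 h compound exposure at 37 C. Cells: LYMP2-019 lymphoblastoid line, 2500 per well, in complete culture medium.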
SMILES,Potency [1],outcome [2],outcome [3],outcome [4],outcome [5],outcome [6],outcome [7],outcome [8],outcome [9],outcome [10]
O=c1[nH]cnc2[nH]ncc12,inactive,inactive,inactive,inactive,inactive,inactive,inactive,inactive,inactive,inactive
CC(=O)Oc1ccccc1C(=O)O,inactive,inactive,inactive,inactive,inactive,inactive,inactive,inactive,inactive,inactive
NC(N)=NC(=O)c1nc(Cl)c(N)nc1N,inactive,inactive,inactive,inactive,inactive,inactive,inactive,inactive,inactive,inactive
NC(=O)c1cnccn1,inactive,inactive,–,inactive,inactive,inactive,inactive,inactive,inactive,inactive
NS(=O)(=O)c1cc2c(cc1Cl)NC=NS2(=O)=O,inactive,inactive,inactive,inactive,inactive,inactive,inactive,inactive,inactive,inactive
CCCC(CCC)C(=O)O,inactive,inactive,inactive,inactive,inactive,inactive,inactive,inactive,inactive,inactive
Cn1cnc([N+](=O)[O-])c1Sc1ncnc2nc[nH]c12,2.51 µM (active),–,–,–,–,–,–,–,–,–
